The structures appear in SMILES notation. Screen size: about 340,000 compounds; about 12,000 (3.5%) were called active. About 18% were inconclusive and are not listed. The full list was thinned out, with actives kept by preference. Unmarked numbers belong to inactive results. The call rests on the fitted dose curve; in most records, active means well fitted inhibition curve with a large enough effect; inconclusive means small, poorly fitted or top-dose-only effect, or another doubt; inactive means no such curve, though single readings can be large or run the other way.
On the % scale 0 is the no-effect control and ±100 the full control effect; potency means the concentration at half of the fitted maximal effect.

The test can be described thus: qHTS Assay for Inhibitors of Hepatitis C Virus (HCV). To be noted: Huh7.5.1 HCVcc-Cre infection, luciferase reporter, 44 h; series mostly up to 41.8 µM; activity change, negative = inhibition: at the top concentration. The method, boiled down:
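Infectious HCV cell culture screen: compound-treated cells (1,000/well, pre-plated 4 h) are infected with HCVcc-Cre at roughly 0.5 moi and grown 44 h. Infection is quantified by luciferase signal after 15 min substrate incubation at room temperature.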
Turning to `CC[C@]12c3[nH]c4ccc(OC)cc4c3CCN1C(=O)C(CC(=O)NCCN1CCOCC1)C[C@@H]2C(=O)N1CCN(C(=O)C2CC2)CC1` (stereo partly drawn), the “activity change, negative = inhibition” value was -14.4%.

Take `COc1ccc(CCNC(=O)C(=O)NCC2OCCN2S(=O)(=O)c2ccc(F)cc2)cc1OC` (stereo not drawn): the “activity change, negative = inhibition” value is -27.6%.

Regarding `CC1CCCCC1NC(=O)c1cc(=O)[nH]c2ccccc12` (stereo not drawn), the “activity change, negative = inhibition” value was 1.65%.

On to `Cc1ccc(S(=O)(=O)N2CCOCC2)cc1C(=O)Nc1ccccc1N1CCCC1`, for which the “activity change, negative = inhibition” value is 16.1%.

On to `COc1ccc(OCC(O)CN(C)C(=O)C(C)Oc2ccccc2)cc1` (stereo not drawn), for which the “activity change, negative = inhibition” value was 7.61%.

As to `Nc1nc(NCCCN2CCOCC2)nc(Nc2ccccc2)c1[N+](=O)[O-]`, the “activity change, negative = inhibition” value was -9.65%.

Turning to `COc1ccc(OC)c(C(c2nnnn2C(C)(C)C)N2CCc3ccccc3C2)c1` (stereo not drawn), the Potency is 7.94 µM (active).

In the case of `CCN(CC)S(=O)(=O)c1ccc2nc(COC(=O)c3n[nH]c4ccccc34)[nH]c2c1`, the Potency is 12.6 µM (active).

On to `Cc1cccc(N2CCN(c3ccc(C(N)=O)cc3[N+](=O)[O-])CC2)c1C`, for which the “activity change, negative = inhibition” value is 22.1%.

As to `Cc1ccc(C)c(N2CCN(C(=O)CCCCCn3c(=S)[nH]c4ccc(N5CCOCC5)cc4c3=O)CC2)c1`, the Potency was 2.82 µM (active).

In the case of `CCOc1ccc(-n2c(O)c(/C=N/c3ccnn3Cc3ccncc3)c3ccccc3c2=O)cc1`, the “activity change, negative = inhibition” value is -0.515%.

Consider `CC1(C)CC[C@@]2(C(=O)O)C(C1)C1=CCC3[C@@]4(C)CC[C@H](O)C(C)(C)C4CC[C@@]3(C)[C@]1(C)C[C@H]2O` (stereo partly drawn), for which the “activity change, negative = inhibition” value is 16.8%.

With `Cc1occc1-c1nnc(SCC(=O)NC2CCCCC2)o1`, the “activity change, negative = inhibition” value is -19.8%.

Consider `COc1ccc(NC(=O)CNc2cc(S(=O)(=O)N3CCOCC3)ccc2N2CCOCC2)c(OC)c1`, for which the “activity change, negative = inhibition” value is 11%.

Regarding `Cc1nc2sc3c(c2c(=O)n1NC(=O)CCl)CCCC3`, the “activity change, negative = inhibition” value was -8.31%.

In the case of `COc1ccc([N+](=O)[O-])cc1-c1nc2ccccc2nc1-c1ccccc1`, the “activity change, negative = inhibition” value is -2.01%.

As to `CCOC(=O)C1CCCN(C(=O)/C=C/c2ccc(OC)cc2)C1` (stereo not drawn), the “activity change, negative = inhibition” value was 5%.

For the compound `O=C(COC(=O)c1cccc(Cl)c1)NC1CCCCCCC1`, the “activity change, negative = inhibition” value is 0.0254%.

Regarding `COc1ccc(OC)c(S(=O)(=O)Nc2ccccc2F)c1`, the “activity change, negative = inhibition” value is 20.6%.

For the compound `CN(C)C(=O)CCc1ccc2c3c([nH]c2c1)[C@]1(C)[C@@H](C(=O)N2CCCCC2)C[C@H](CC(=O)NCCC2=CCCCC2)C(=O)N1CC3`, the “activity change, negative = inhibition” value was 7.48%.

On to `CCC1(CC)NC(=O)N(CC(=O)OCC(=O)c2cc(C)c(C)cc2C)C1=O`, for which the “activity change, negative = inhibition” value is 0.464%.

Turning to `Cc1ccc(-c2nc(CSCC(=O)NC3CCN(Cc4ccccc4)CC3)c(C)o2)cc1`, the Potency was 12.6 µM (active).

For the compound `O=C(NNC(=S)NCc1ccccc1)c1ccc(OC(F)F)cc1`, the “activity change, negative = inhibition” value was 27.3%.

Regarding `COc1ccc(NS(=O)(=O)c2cc(NC(=O)COc3ccccc3F)ccc2OC)cc1`, the Potency was 11.2 µM (active).

For `Cc1cccc(C(=O)NCc2nnc(SC(C)C(=O)Nc3nnc(C)s3)n2C)c1` (stereo not drawn), the “activity change, negative = inhibition” value was -37%.

On to `CCC(=O)c1ccc(OCC(=O)Nc2ccc(N3CCCCC3)cc2)cc1`, for which the Potency is 11.2 µM (active).

Turning to `CN(C)C(CNC(=O)c1cccc(S(=O)(=O)Nc2ccc(Br)cc2)c1)c1ccco1` (stereo not drawn), the “activity change, negative = inhibition” value is 10%.

Turning to `Cc1cc(Nc2ccc(N3CCOCC3)cc2)c2cccc(C)c2n1`, the “activity change, negative = inhibition” value is -9.69%.

Consider `O=C(NCc1ccccc1)c1ccc(S(=O)(=O)Nc2cccc(C(F)(F)F)c2)cc1`, for which the “activity change, negative = inhibition” value is -10.9%.

On to `Cc1cc(C(=O)N/N=C/c2ccc(N3CCOCC3)cc2)c(C)o1`, for which the “activity change, negative = inhibition” value is -11.3%.

Turning to `COc1ccc(CCN(C(=O)COc2ccccc2)c2nc(-c3ccccc3)cs2)cc1OC`, the “activity change, negative = inhibition” value is -26%.

For `CC(=O)N1c2ccc(S(=O)(=O)N3CCC(C(=O)NC4CCCC(C)C4C)CC3)cc2CC1C` (stereo not drawn), the “activity change, negative = inhibition” value was 7.36%.

With `CC(C)Oc1ccc(S(=O)(=O)N2CCOCC2)cc1NC(=O)C1CSC2(C)CCC(=O)N12` (stereo not drawn), the “activity change, negative = inhibition” value was -20.8%.

For `COCCNc1nnc(SCC(=O)NNC(=O)c2ccco2)s1`, the “activity change, negative = inhibition” value was -1.76%.

On to `O=C(Nc1cccc(C(F)(F)F)c1)c1ccc(N2CCNCC2)c([N+](=O)[O-])c1`, for which the Potency was 12.6 µM (active).

Regarding `O=C1C[C@@H]2c3c(cccc3CN1Cc1ccccc1)C[C@@H](O)[C@H]2O`, the “activity change, negative = inhibition” value is 9.7%.

Regarding `CS(=O)(=O)c1sc2nc(-c3ccccc3)cc(-c3ccccc3)c2c1N`, the “activity change, negative = inhibition” value was -20.9%.

In the case of `COc1ccc(/C=C/C(=O)OCC(=O)N2CCN(S(=O)(=O)c3ccc(C)cc3C)CC2)cc1OC`, the “activity change, negative = inhibition” value was 0.143%.

As to `CCc1ccc(C(=O)N2CCN(S(=O)(=O)c3sc(C(=O)O)c(C)c3C(=O)O)CC2)cc1`, the “activity change, negative = inhibition” value is -13.4%.

As for `CN1CCN(c2ccc(NC(=O)c3ccccc3)cc2)CC1`, the “activity change, negative = inhibition” value is 6.63%.

Consider `COc1cc(/C=C/C(=O)OCC(=O)c2ccccc2)cc(OC)c1OC`, for which the “activity change, negative = inhibition” value was -9.1%.

For the compound `COC1=CC(=O)OC(C)(c2ccccc2)C1` (stereo not drawn), the “activity change, negative = inhibition” value is 15.7%.

`Cc1ccc(S(=O)(=O)N2CCCC(C(=O)N3CCN(C)CC3)C2)cc1` (stereo not drawn): the “activity change, negative = inhibition” value is 8.03%.

For `CN(C)c1ccc(/C=N/Nc2cc(N3CCOCC3)nc(N3CCOCC3)n2)cc1`, the Potency was 3.98 µM (active).

Regarding `O=C(CN1C(=O)NC2(CCCC2)C1=O)Nc1cc(C(F)(F)F)ccc1N1CCOCC1`, the “activity change, negative = inhibition” value was 16.6%.

Regarding `CC(C#N)(NC(=O)CN1CCN(S(=O)(=O)c2cc(C(F)(F)F)ccc2Cl)CC1)C1CC1` (stereo not drawn), the “activity change, negative = inhibition” value is -19.9%.

Consider `CCc1cc2c(N3CCN(c4nnc(CC)s4)CC3)ncnc2s1`, for which the Potency was 7.08 µM (active).

For `Cc1cc(NC(=O)c2cnn3cccnc23)n(-c2ccccc2)n1`, the Potency was 12.6 µM (active).

As to `CC(C)(C)C(=O)Nc1cccc(-c2ccc[nH]2)n1`, the “activity change, negative = inhibition” value was -21%.

With `Brc1ccc(OCCn2ccnc2)cc1`, the “activity change, negative = inhibition” value was 18.5%.

Take `COc1ccc(CN2CCC(n3nccc3NC(=O)CCCc3ccccc3)CC2)cc1C`: the Potency was 10 µM (active).

As for `O=C(OCCOCn1cc(Br)c(=O)[nH]c1=O)c1ccccc1`, the “activity change, negative = inhibition” value is 7.07%.

On to `CCCCn1c(N)c(N(CC(C)C)C(=O)c2cnc(C)cn2)c(=O)[nH]c1=O`, for which the “activity change, negative = inhibition” value was 31.4%.

As to `c1cnc(Nc2nc(-c3ccc4ccccc4c3)cs2)nc1`, the “activity change, negative = inhibition” value was -8.89%.

With `COCCNC(=S)N/N=C/c1c(C)[nH]c2ccccc12`, the Potency is 10 µM (active).

In the case of `COc1ccc(S(=O)(=O)N2C[C@H]3CON(C)[C@H]3C[C@H]2c2cccc(Br)c2)cc1`, the activity change, negative = inhibition was 28% [at 8.37 µM].

For the compound `COc1ccc(C2=NN(C(=O)CSc3nnnn3C)C(c3ccco3)C2)cc1` (stereo not drawn), the “activity change, negative = inhibition” value is 0.807%.

With `CN(C(=O)COC(=O)c1nc(Cl)ccc1Cl)C1CCS(=O)(=O)C1` (stereo not drawn), the “activity change, negative = inhibition” value was -7.4%.

As to `O=C(O)C(c1cccs1)C1(O)CCCCC1` (stereo not drawn), the “activity change, negative = inhibition” value is 8.65%.

Regarding `CCC(C)NC(=O)c1ccc(NC(=O)CC2SC(N3CCCCC3)=NC2=O)cc1` (stereo not drawn), the “activity change, negative = inhibition” value is 8.14%.

For `CCn1nc(C(=O)Nc2ccc(N3CCOCC3)cc2)c2ccccc2c1=O`, the “activity change, negative = inhibition” value was -5.96%.

As for `CN(C)S(=O)(=O)c1cccc(NC(=O)COC(=O)c2cc(=O)[nH]c(=O)[nH]2)c1`, the “activity change, negative = inhibition” value was 16.2%.

Regarding `O=S(=O)(NC1CC1)c1ccc2c3c(cccc13)CC2`, the “activity change, negative = inhibition” value is -28%.

Values taken from PubChem BioAssay AID651820 (National Center for Advancing Translational Sciences (NCATS), 2012).
